Results filed as inconclusive are left out. Entries that show only a call come without a potency. Activity calls are given as the source filed them. Unless noted, calls come from the whole dose curve; as a rule, active = well fitted curve in the direction sought with a large enough effect in the repeat runs; inconclusive = weak or mixed curves; inactive = no such curve, though single readings can be large; an effect the other way counts as inactive or inconclusive.
Legend:
[1] = qHTS assay to identify small molecule agonists of the peroxisome proliferator-activated receptor delta (PPARd) signaling pathway - cell viability counter screen (AID 743211); note: nearly all actives have a fitted effect of over 55% in size
Method in brief: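 Viability of GeneBLAzer PPARd UAS-bla HEK293H cells was assessed after 17 h compound incubation at 37C, using CellTiter-Glo reagent added after the reporter read and luminescence recorded 30 min later.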

[2] = qHTS assay to identify small molecule antagonists of the peroxisome proliferator-activated receptor delta (PPARd) signaling pathway - cell viability counter screen (AID 743213); note: nearly all actives have a fitted effect of over 50% in size
Method in brief: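 CellTiter-Glo was added to PPARd-bla HEK293H wells following 17 h compound treatment in the presence of 300 nM L165041. Luminescence was recorded after 30 min at room temperature.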

[3] = target: Peroxisome proliferator-activated receptor delta (Homo sapiens) (UniProt Q03181); assay: qHTS assay to identify small molecule antagonists of the peroxisome proliferator-activated receptor delta (PPARd) signaling pathway (AID 743215; active = well fitted inhibition curve with a large enough effect in the signal ratio in the repeat runs, not every such curve was filed as active; the % refers to the signal ratio;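 note: cells stimulated with agonist L165041 at 300 nM final during compound exposure; series mostly up to about 62 µM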)
Chain of Peroxisome proliferator-activated receptor delta (Homo sapiens) (Q03181 whole entry, looked up): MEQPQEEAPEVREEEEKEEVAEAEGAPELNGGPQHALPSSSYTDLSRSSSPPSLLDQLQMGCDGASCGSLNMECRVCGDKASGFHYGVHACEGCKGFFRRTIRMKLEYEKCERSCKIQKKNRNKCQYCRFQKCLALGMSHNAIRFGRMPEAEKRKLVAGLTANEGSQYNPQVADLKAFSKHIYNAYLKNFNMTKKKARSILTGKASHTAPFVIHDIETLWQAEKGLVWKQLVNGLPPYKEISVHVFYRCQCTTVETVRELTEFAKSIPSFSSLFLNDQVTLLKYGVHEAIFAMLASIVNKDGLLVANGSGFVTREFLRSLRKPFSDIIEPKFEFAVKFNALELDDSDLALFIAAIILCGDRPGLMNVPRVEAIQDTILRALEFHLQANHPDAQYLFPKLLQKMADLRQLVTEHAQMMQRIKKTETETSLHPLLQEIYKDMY
Method in brief: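 Read-out is beta-lactamase FRET fluorescence, measured 2 h after substrate addition at room temperature. Beforehand, UAS-bla HEK293H cells carrying the PPARd reporter were exposed to compounds with L165041 at 300 nM final for 17 h at 37 C.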

[4] = qHTS assay to identify small molecule agonists of the farnesoid-X-receptor (FXR) signaling pathway - cell viability counter screen (AID 743218); note: nearly all actives have a fitted effect of over 45% in size
Method in brief: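 HEK 293T FXR-bla cells; 5 h pre-incubation, 16 h compound exposure at 37 C; LiveBLAzer substrate 2 h RT, then CellTiter-Glo 30 min RT, luminescence.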

[5] = qHTS assay to identify small molecule antagonists of the farnesoid-X-receptor (FXR) signaling pathway - cell viability counter screen (AID 743221; active = well fitted cell-killing curve with a large enough effect in the repeat runs, not every such curve was filed as active; note: nearly all actives have a fitted effect of over 50% in size)
Method in brief: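 Quantitative HTS of the Tox21 10K library run in parallel with the beta-lactamase reporter read. HEK 293T cells carrying a UAS-driven bla reporter got compound and 50 uM CDCA (final) for 16 h; ATP-based luminescence followed.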

[6] = qHTS assay to identify small molecule agonists of the vitamin D receptor (VDR) signaling pathway - cell viability counter screen (AID 743224); note: series mostly up to about 63 µM; nearly all actives have a fitted effect of over 50% in size
Method in brief: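 Luminescence from CellTiter-Glo, read after 30 min at room temperature, reports viability of VDR-bla cells treated with compounds for 16 h at 37C in the wells used for the beta-lactamase FRET read.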

[7] = qHTS assay to identify small molecule antagonists of the vitamin D receptor (VDR) signaling pathway - cell viability counter screen (AID 743225); note: nearly all actives have a fitted effect of over 50% in size
Method in brief: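 Cells (VDR-UAS-bla HEK 293T) are plated, rested 4 h at 37C, dosed with compound and 3 nM final 1-alpha,25-dihydroxy vitamin D3, and incubated 16 h. Viability is taken from CellTiter-Glo luminescence in the reporter wells.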

[8] = qHTS assay to identify small molecule agonists of the NFkB signaling pathway - cell viability counter screen (AID 1159515; calls by dose curve; note: series mostly up to about 61 µM; nearly all actives have a fitted effect of over 55% in size)
Method in brief: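 Luminescence from CellTiter-Glo (30 min, room temperature) gives viability, measured in the same wells as the beta-lactamase reporter read. Cells were NFkB-bla ME-180, 2,000 per well, treated 5 hr with compounds.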

[9] = qHTS assay to identify small molecule agonists of the endoplasmic reticulum stress response signaling pathway (AID 1159516; active = well fitted activation curve with a large enough effect in the signal ratio in the repeat runs, not every such curve was filed as active; the % refers to the signal ratio; note: potency is the fitted concentration of half-maximal effect)
Method in brief: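 Read-out is beta-lactamase cleavage of a FRET substrate (405 nm excitation; 460 and 530 nm emissions) in ESRE-bla HeLa cells after a 5 hr compound exposure at 37 C. Substrate incubation ran 2 hr at room temperature.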

[10] = qHTS assay to identify small molecule agonists of the endoplasmic reticulum stress response signaling pathway - cell viability counter screen (AID 1159517; calls by dose curve)
Method in brief: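 ESRE-bla HeLa cells, 1,500 per well, seeded overnight then treated with compounds for 5 hr at 37 C. After the beta-lactamase read, viability in the same wells is measured by CellTiter-Glo luminescence after 30 min at room temperature.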

[11] = qHTS assay to identify small molecule antagonists of the retinoid-related orphan receptor gamma (ROR-gamma) signaling pathway - cell viability counter screen (AID 1159520); note: nearly all actives have a fitted effect of over 50% in size; note: potency is the fitted concentration of half-maximal effect
Method in brief: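 Tet-on ROR gamma CHO cells were given compounds for 2 hr, then doxycycline hyclate at 1 uM final, and incubated 16 hr at 37 C. Viability was measured as ATP content by CellTiter-Glo luminescence.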

[12] = target: Nuclear receptor ROR-gamma (Homo sapiens) (UniProt P51449); assay: qHTS assay to identify small molecule antagonists of the retinoid-related orphan receptor gamma (ROR-gamma) signaling pathway (AID 1159521; note: nearly all actives have a fitted effect of over 50% in size; note: potency is the fitted concentration of half-maximal effect)
Method in brief: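 RORγ antagonism is scored from reduced reporter luminescence in Tet-on CHO cells. Induction used 1 uM final doxycycline hyclate for 16 h at 37 C, following a 2 h compound exposure.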

[13] = qHTS assay to identify small molecule agonists of the AP-1 signaling pathway - cell viability counter screen (AID 1159525; calls by dose curve; note: nearly all actives have a fitted effect of over 55% in size)
Method in brief: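 AP-1-bla ME-180 cells in Opti-MEM with 0.5% dialyzed FBS, compound exposure 5 h at 37 C in 15-point titration. Viability read in the same wells as ATP content by CellTiter-Glo luminescence, normalised to tetra-n-octylammonium bromide and DMSO controls.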

[14] = qHTS assay to identify small molecule agonists of the AP-1 signaling pathway (AID 1159526; calls by dose curve)
[15] = target: Vitamin D3 receptor (Homo sapiens) (UniProt P11473); assay: qHTS assay to identify small molecule agonists of the vitamin D receptor (VDR) signaling pathway (AID 743222; calls by dose curve)
Chain of Vitamin D3 receptor (Homo sapiens) (P11473 whole entry, looked up): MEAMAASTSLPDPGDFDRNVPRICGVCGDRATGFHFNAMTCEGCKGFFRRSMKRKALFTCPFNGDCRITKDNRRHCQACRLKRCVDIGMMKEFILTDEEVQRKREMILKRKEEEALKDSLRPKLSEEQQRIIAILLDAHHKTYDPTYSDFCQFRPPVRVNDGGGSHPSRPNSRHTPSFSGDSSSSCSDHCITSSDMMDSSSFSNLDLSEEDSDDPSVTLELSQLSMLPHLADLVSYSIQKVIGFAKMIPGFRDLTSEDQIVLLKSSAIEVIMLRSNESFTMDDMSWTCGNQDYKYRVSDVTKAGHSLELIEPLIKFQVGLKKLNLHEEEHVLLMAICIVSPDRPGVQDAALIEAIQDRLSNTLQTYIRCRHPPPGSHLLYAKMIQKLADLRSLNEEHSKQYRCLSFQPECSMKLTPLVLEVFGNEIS
Method in brief: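 VDR-bla cells, 2,000/well; 4 h preincubation 37C; cpd (DMSO) 16 h; LiveBLAzer B/G substrate 2 h RT; fluorescence intensity read.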

[16] = target: Vitamin D3 receptor (Homo sapiens) (UniProt P11473); assay: qHTS assay to identify small molecule antagonists of the vitamin D receptor (VDR) signaling pathway (AID 743223; active = well fitted inhibition curve with a large enough effect in the signal ratio in the repeat runs, not every such curve was filed as active; the % refers to the signal ratio)
Method in brief: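 Fluorescence from LiveBLAzer B/G FRET substrate, read after 2 h at room temperature, reflects beta-lactamase reporter activity in VDR-bla cells treated 16 h at 37C with compounds and agonist 1alpha,25-dihydroxyvitamin D3 (3 nM final).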

[17] = target: Peroxisome proliferator-activated receptor delta (Homo sapiens) (UniProt Q03181); assay: qHTS assay to identify small molecule agonists of the peroxisome proliferator-activated receptor delta (PPARd) signaling pathway (AID 743212; calls by dose curve)
Method in brief: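 GeneBLAzer UAS-bla HEK293H cells carrying a PPARδ construct were exposed to compounds at 37 °C. Beta-lactamase activity was read by FRET fluorescence after 2 h at room temperature with LiveBLAzer B/G substrate.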

[18] = target: Bile acid receptor (Homo sapiens) (UniProt Q96RI1); assay: qHTS assay to identify small molecule agonists of the farnesoid-X-receptor (FXR) signaling pathway (AID 743220; active = well fitted activation curve with a large enough effect in the signal ratio in the repeat runs, not every such curve was filed as active; the % refers to the signal ratio)
Chain of Bile acid receptor (Homo sapiens) (Q96RI1 whole entry, looked up): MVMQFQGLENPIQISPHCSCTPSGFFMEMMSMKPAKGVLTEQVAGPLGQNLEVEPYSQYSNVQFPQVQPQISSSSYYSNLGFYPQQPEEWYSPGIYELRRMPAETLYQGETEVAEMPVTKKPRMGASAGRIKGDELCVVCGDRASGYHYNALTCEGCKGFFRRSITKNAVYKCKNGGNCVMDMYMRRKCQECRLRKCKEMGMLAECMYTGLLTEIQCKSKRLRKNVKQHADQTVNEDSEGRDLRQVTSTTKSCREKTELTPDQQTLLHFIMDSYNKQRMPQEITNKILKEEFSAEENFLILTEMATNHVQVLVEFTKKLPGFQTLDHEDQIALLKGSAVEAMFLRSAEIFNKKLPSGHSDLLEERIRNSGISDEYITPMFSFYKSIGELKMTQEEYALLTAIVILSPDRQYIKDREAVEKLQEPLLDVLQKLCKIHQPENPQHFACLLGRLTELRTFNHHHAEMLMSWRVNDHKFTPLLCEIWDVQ
Method in brief: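 Beta-lactamase reporter under UAS control in GeneBLAzer FXR HEK 293T cells (5000/well) measured with LiveBLAzer FRET substrate after 2 h at room temperature. Compound exposure lasted 16 h at 37C.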

[19] = target: Bile acid receptor (Homo sapiens) (UniProt Q96RI1); assay: qHTS assay to identify small molecule antagonists of the farnesoid-X-receptor (FXR) signaling pathway (AID 743217; active = well fitted inhibition curve with a large enough effect in the signal ratio in the repeat runs, not every such curve was filed as active; the % refers to the signal ratio)
Method in brief: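 HEK 293T FXR-UAS-bla, 5000 cells/well; compound + CDCA 50 uM final; 16 h, 37 °C; B/G FRET substrate 2 h RT; fluorescence.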

[20] = target: Retinoic acid receptor RXR-alpha (Homo sapiens) (UniProt P19793); assay: qHTS assay to identify small molecule agonists of the RXR signaling pathway (AID 1159527; calls by dose curve; note: nearly all actives have a fitted effect of over 35% in size)
Chain of Retinoic acid receptor RXR-alpha (Homo sapiens) (P19793 whole entry, looked up): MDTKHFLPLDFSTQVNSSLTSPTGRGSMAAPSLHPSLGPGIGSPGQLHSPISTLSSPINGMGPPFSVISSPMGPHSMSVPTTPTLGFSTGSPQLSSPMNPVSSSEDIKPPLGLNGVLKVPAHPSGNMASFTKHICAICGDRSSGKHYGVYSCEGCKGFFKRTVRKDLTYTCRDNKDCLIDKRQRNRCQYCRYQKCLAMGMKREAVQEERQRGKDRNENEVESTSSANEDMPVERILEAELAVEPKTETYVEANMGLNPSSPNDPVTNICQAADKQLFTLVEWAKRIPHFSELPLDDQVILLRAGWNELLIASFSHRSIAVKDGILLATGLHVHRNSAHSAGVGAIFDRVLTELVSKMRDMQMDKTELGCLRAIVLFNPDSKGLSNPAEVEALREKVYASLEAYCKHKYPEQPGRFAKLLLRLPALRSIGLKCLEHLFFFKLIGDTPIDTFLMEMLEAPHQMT
Method in brief: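 qHTS of the Tox21 10K library in GeneBLAzer RXR-alpha HEK 293T cells carrying a beta-lactamase reporter […]; 16 hr treatment, 9-cis retinoic acid as agonist control, FRET read-out.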

SMILES	Potency [1]	Potency [2]	outcome [3]	Potency [4]	Potency [5]	Potency [6]	Potency [7]	Potency [8]	Potency [9]	outcome [10]	Potency [11]	Potency [12]	Potency [13]	Potency [14]	outcome [15]	Potency [16]	outcome [17]	outcome [18]	outcome [19]	Potency [20]
CCOc1cc(OCC)c(C(=O)CCC(=O)O)cc1OCC	inactive	inactive	inactive	inactive	inactive	inactive	inactive	inactive	inactive	inactive	inactive	inactive	inactive	inactive						
CC(C(=O)O)c1ccc(-c2ccccc2)c(F)c1 (stereo not drawn)	inactive	inactive		inactive		inactive	inactive	inactive	inactive	inactive	inactive	inactive	inactive	inactive	inactive	inactive				
O=C1CCCCCO1	inactive	inactive		inactive	inactive		inactive	inactive	inactive	inactive	inactive	inactive	inactive	inactive	inactive	inactive				
CCCCCCCCN(C)C	inactive	inactive		inactive	inactive	inactive	inactive	inactive	inactive	inactive	inactive	inactive	inactive	inactive	inactive					
O=C(O)/C=C/c1cnc[nH]1	inactive	inactive		inactive	inactive		inactive	inactive	inactive	inactive	inactive	inactive	inactive	inactive	inactive					
Cn1c(NCCN(CCO)CCCc2ccc([N+](=O)[O-])cc2)cc(=O)n(C)c1=O	inactive			inactive			inactive	inactive	inactive	inactive	inactive	inactive	inactive	inactive		inactive	inactive			
CC(C)(C)c1cc(CO)cc(C(C)(C)C)c1O	inactive	inactive		inactive		inactive	inactive	inactive	inactive	inactive	inactive	inactive	inactive	inactive	inactive	inactive		inactive		
CC(=O)/C=C/C1C(C)=CCCC1(C)C (stereo not drawn)	inactive	inactive		inactive		inactive	inactive	inactive	inactive	inactive	inactive	inactive	inactive	inactive	inactive	inactive		inactive	inactive	
O=C(O)c1cccc(N(Cc2cccnc2)c2ccc(OC(F)F)c(OC(F)F)c2)c1	inactive	inactive	inactive	inactive	inactive		inactive	inactive	inactive	inactive	inactive	30.6 µM (active)	inactive	inactive						
CCCCCCCCCC=O	inactive	inactive		inactive	inactive	inactive		inactive	inactive	inactive	inactive	inactive	inactive	inactive						
CC(CN)CCCN (stereo not drawn)	inactive	inactive		inactive	inactive	inactive	inactive	inactive	inactive	inactive	inactive	inactive	inactive	inactive						
CCCCCOC(=O)COc1cc(N2C(=O)C3=C(CCCC3)C2=O)c(F)cc1Cl	inactive	inactive				inactive	inactive	inactive	inactive	inactive	inactive	inactive	inactive	inactive	inactive					
O=C(O)c1cn(C2CC2)c2cc(Cl)c(F)cc2c1=O	inactive	inactive				inactive	inactive	inactive	inactive	inactive	inactive	inactive	inactive	inactive	inactive	inactive				
O=C=NC1CCC(CC2CCC(N=C=O)CC2)CC1 (stereo not drawn)		inactive				inactive	inactive	inactive	inactive	inactive	inactive	inactive	inactive	inactive	inactive		inactive			
CC(C)(C)c1cc(O)c(C(C)(C)C)cc1O		inactive		inactive	inactive	inactive		inactive	5.49 µM (active)	inactive	48.6 µM (active)	15.4 µM (active)	inactive	inactive		inactive	inactive			
COC(Cc1ccccc1)OC	inactive	inactive		inactive	inactive	inactive	inactive	inactive	inactive	inactive	inactive	inactive	inactive	inactive		inactive				
COc1ccc(OC)c(OC)c1		inactive		inactive	inactive	inactive	inactive	inactive	inactive	inactive	inactive	inactive	inactive	inactive	inactive	inactive		inactive	inactive	
SC1CCCC1	inactive	inactive		inactive		inactive	inactive	inactive	inactive	inactive	inactive	inactive	inactive	inactive						
CC(C)NCC(O)COc1ccc(CC(N)=O)cc1 (stereo not drawn)	inactive	inactive			inactive	inactive	inactive	inactive	inactive	inactive	inactive	inactive	inactive	inactive	inactive					
COc1ccccc1OC(=O)Oc1ccccc1OC	inactive	inactive		inactive	inactive	inactive	inactive	inactive	inactive	inactive	inactive	inactive	inactive	inactive	inactive	inactive				
O=C1[C@H](CC[C@H](O)c2ccc(F)cc2)[C@@H](c2ccc(O)cc2)N1c1ccc(F)cc1	inactive	inactive	inactive	inactive	inactive	inactive	inactive	inactive	inactive	inactive	inactive	inactive	inactive	inactive	inactive					
Cc1ccc(C(=O)C(C)CN2CCCCC2)cc1 (stereo not drawn)	inactive	inactive		inactive	inactive	inactive	inactive	inactive	inactive	inactive	inactive	inactive	inactive	inactive	inactive			inactive	inactive	
CCN(CC)CCNC(C(=O)OCCC(C)C)c1ccccc1 (stereo not drawn)	inactive	inactive	inactive	inactive	inactive	inactive	inactive	inactive	inactive	inactive	inactive	inactive	inactive				inactive			inactive
CCCCOc1cc(C(=O)OCCN(CC)CC)ccc1N	inactive	inactive		inactive	inactive		inactive	inactive	inactive	inactive	inactive	inactive	inactive		inactive	inactive		inactive	inactive	inactive
CN1CCN(C2=Nc3cc(Cl)ccc3Nc3ccccc32)CC1				inactive			inactive	inactive	inactive	inactive	inactive	inactive	inactive	inactive				inactive	inactive	
